ADAM10 inh: human ADAM10 inhibitors, primary screen, biochemical, QFRET, HTS; hit rate 0.62% among 370,000; inhibition, % at 7 µM; recombinant ADAM10, EDANS/DABCYL FRET peptide cleavage, 3 h; AID 720582, 2013;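 active means inhibition above a per-campaign cutoff equal to the mean of compounds falling between control-based bounds plus 3 SD, cut at about 20% in these data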
ADAM17 inh: ADAM17 inhibitors, primary screen, biochemical, QFRET. hit rate 0.83% among 370,000. inhibition, % at 6.95 µM. AID 720648, 2013. recombinant ADAM17, EDANS/DABCYL FRET peptide cleavage. Disintegrin and metalloproteinase domain-containing protein 17 (Homo sapiens), P78536;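 active means inhibition above the mean of compounds lying between control limits plus 3 SD, set per campaign, cut at about 8.5% in these data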
GC-B act: human GC-B receptor activators, primary screen, HEK293 GC-B cells, cGMP TR-FRET, EC30 CNP; hit rate 0.11% among 370,000; AID 1920062, 2024; 0% at EC30 CNP, 100% saturating CNP; activation, % at 10 µM;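 active means activation at 10 µM reaching about 35% in either raw or pattern-adjusted values, limit read from the data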
Target sequence (P20594 whole entry, looked up): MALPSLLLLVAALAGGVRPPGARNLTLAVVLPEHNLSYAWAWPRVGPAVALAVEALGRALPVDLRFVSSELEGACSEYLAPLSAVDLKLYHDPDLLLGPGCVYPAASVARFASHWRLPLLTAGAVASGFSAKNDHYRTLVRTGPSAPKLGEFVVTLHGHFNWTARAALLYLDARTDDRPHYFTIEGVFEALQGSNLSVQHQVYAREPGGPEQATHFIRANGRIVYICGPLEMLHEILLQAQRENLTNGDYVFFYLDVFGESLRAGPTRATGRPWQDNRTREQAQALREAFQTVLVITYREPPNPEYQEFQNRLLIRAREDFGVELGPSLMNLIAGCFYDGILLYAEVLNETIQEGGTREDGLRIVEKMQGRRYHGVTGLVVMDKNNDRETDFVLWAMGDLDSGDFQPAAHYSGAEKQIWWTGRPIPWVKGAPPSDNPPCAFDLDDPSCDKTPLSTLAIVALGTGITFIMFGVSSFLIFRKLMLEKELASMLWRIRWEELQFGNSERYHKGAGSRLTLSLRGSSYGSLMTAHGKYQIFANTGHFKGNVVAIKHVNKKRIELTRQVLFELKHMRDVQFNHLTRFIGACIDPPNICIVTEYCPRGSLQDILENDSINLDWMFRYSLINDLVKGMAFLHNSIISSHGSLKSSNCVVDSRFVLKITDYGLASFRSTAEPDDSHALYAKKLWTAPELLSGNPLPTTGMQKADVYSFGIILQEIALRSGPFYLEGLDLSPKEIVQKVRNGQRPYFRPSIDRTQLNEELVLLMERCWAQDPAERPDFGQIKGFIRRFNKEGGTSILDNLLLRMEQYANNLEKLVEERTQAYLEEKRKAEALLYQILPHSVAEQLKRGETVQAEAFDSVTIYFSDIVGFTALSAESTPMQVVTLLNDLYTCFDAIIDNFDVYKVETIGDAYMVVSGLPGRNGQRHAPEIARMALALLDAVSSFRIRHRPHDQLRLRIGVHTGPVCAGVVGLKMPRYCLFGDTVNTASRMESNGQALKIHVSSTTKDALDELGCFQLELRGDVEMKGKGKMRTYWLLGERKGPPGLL
NPR1 activator: GC-A stimulated cGMP production enhancers – HEK293 GC-A cells, cGMP TR-FRET, EC30 ANP, primary screen. Atrial natriuretic peptide receptor 1 (Homo sapiens), P16066. 0% at EC30 ANP, 100% saturating ANP. activation, % at 10 µM. hit rate 0.14% among 370,000; in the data active means activation above about 40%
ADAM10 confirm: human ADAM10 inhibitors, confirmation, biochemical, QFRET, triplicate; inhibition, % at 6.95 µM; ADAM10 QFRET peptide cleavage, EDANS fluorescence; hit rate 1% among 2,100; shares compounds with ADAM10 inh;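 active means inhibition above about 20% chosen separately for each screening run, limit read from the data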
ADAM17 ctr: ADAM17 inhibitors, counter-screen for ADAM10 exosite inhibitor project, biochemical, QFRET, high throughput; ADAM17 QFRET peptide cleavage, EDANS fluorescence; inhibition, % at 6.95 µM; shares compounds with ADAM10 inh; hit rate 0.5% among 2,100; AID 743214, 2013;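 active means mean triplicate inhibition above the solvent-only control wells' mean plus 3 SD, cut at about 12% in these data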
ADAM10 counter: ADAM10 inhibitors, counter-screen for ADAM17 exosite inhibitor project, biochemical, FRET, human ADAM10. hit rate 47% among 2,900. shares compounds with ADAM17 inh. recombinant ADAM10, EDANS/DABCYL FRET peptide cleavage, 3 h. inhibition, % at 6.95 µM;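 active means mean inhibition over the triplicate runs exceeds the activity threshold set in the earlier primary screen, cut at about 20% in these data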
ADAM17 confirm: ADAM17 inhibitors, hit retest, confirmation, biochemical, QFRET peptide cleavage | hit rate 65% among 2,900 | shares compounds with ADAM17 inh | inhibition, % at 6.95 µM | AID 743257, 2014 | recombinant ADAM17, EDANS/DABCYL QFRET peptide cleavage;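 active means mean inhibition across replicates above the hit cutoff set in the primary screen, cut at about 8.5% in these data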
Of the large screens only hits and unclear results are named; the others gave an inactive call (follow-up assays come after a bar, where shown). A selection: hits, their analogues and other compounds. The true share with any hit is near 1.3%.

C=C(C)C(=O)OCC(O)COc1ccc(C(C)(C)c2ccc(OCC(O)COC(=O)C(=C)C)cc2)cc1 (centres undefined)	ADAM10 inh 35.2, ADAM17 inh 9.5 | ADAM10 confirm inactive | ADAM17 ctr inactive | ADAM10 counter 33.1 | ADAM17 confirm 17.6
C[C@H](NC(=O)c1[nH]cnc1C(=O)Nc1ccccc1)c1ccccc1	none
COc1ccc(C2c3c(-c4ccccc4O)n[nH]c3C(=O)N2Cc2ccco2)cc1OC (centres undefined)	none
CCCn1c(N)c(N(CCOC)C(=O)c2ccccc2)c(=O)[nH]c1=O	none
Cc1ccc(N(CC(O)CON=C2c3ccccc3-c3ccccc32)S(C)(=O)=O)cc1 (centres undefined)	ADAM10 inh 21.5, ADAM17 inh 12.4 | ADAM10 confirm inactive | ADAM17 ctr inactive | ADAM10 counter 21.5 | ADAM17 confirm 14.2
CCCCC[C@@H](C)N1C[C@@H](COCc2ccccc2)Oc2cc(N3CCC[C@H]3C(N)=O)ccc2S1(=O)=O	ADAM10 inh 28, ADAM17 inh 16 | ADAM10 confirm inactive | ADAM17 ctr inactive | ADAM10 counter 22 | ADAM17 confirm 14
O=C(c1ccc(CS(=O)Cc2ccc(Cl)cc2)o1)N1CCN(c2cccc(Cl)c2)CC1 (centres undefined)	none
CC(C)COC(=O)N(C)C[C@H]1OCc2cnnn2CCCC(=O)N([C@H](C)CO)C[C@@H]1C	none
COc1ccc(C(=O)C2CCN(c3ncnc4sccc34)CC2)cc1	none
CN1CCN(c2oc(COc3ccc(-c4ccccc4)cc3)nc2C#N)CC1	ADAM10 inh 27, ADAM17 inh 18 | ADAM10 confirm inactive | ADAM17 ctr inactive | ADAM10 counter 23 | ADAM17 confirm 14
O=C(COCC(=O)Nc1cccc(C(F)(F)F)c1)Nc1cccc(C(F)(F)F)c1	ADAM10 inh 35, ADAM17 inh 15 | ADAM10 confirm inactive | ADAM17 ctr inactive | ADAM10 counter 42 | ADAM17 confirm 17
O=C(CCCn1c(=S)[nH]c2cc3c(cc2c1=O)OCO3)N1CCN(c2ccc(Cl)cc2)CC1	none
COC(=O)c1ccc(N2CCC(c3cc(-c4ccc(OC)cc4)n[nH]3)CC2)c([N+](=O)[O-])c1	ADAM10 inh 28.6, ADAM17 inh 11.7 | ADAM10 confirm inactive | ADAM17 ctr inactive | ADAM10 counter 34.7 | ADAM17 confirm 18.5
Clc1ccc([C@H]2OC[C@@]3(CNCc4ccccc4)CS[C@H](c4ccc(Cl)cc4)N23)cc1	none
N#Cc1nc(COc2ccc(Cl)cc2)oc1N1CCN(Cc2ccccc2)CC1	ADAM10 inh 22, ADAM17 inh 8.6 | ADAM10 confirm inactive | ADAM17 ctr inactive | ADAM10 counter 26 | ADAM17 confirm 16
CCc1nc(N2CCN(C(=S)NCCCOC)CC2)c2c3c(sc2n1)CCCC3	ADAM10 inh 20.2, ADAM17 inh 14.0 | ADAM10 confirm inactive | ADAM17 ctr inactive | ADAM10 counter inactive | ADAM17 confirm inactive
CCOC(=O)c1c(C)[nH]c(C)c1C(=O)COC(=O)c1cccc(C)c1O	ADAM10 inh 20, ADAM17 inh 9.3 | ADAM10 confirm inactive | ADAM17 ctr inactive | ADAM10 counter inactive | ADAM17 confirm inactive
Cc1ccc(NC(=O)C(C)N2CCCc3ccccc32)cc1S(=O)(=O)N1CCOCC1 (centres undefined)	none
O=C(NNc1ccccc1Br)C(O)(c1cccc(C(F)(F)F)c1)c1cccc(C(F)(F)F)c1	ADAM10 inh 48.6, ADAM17 inh 25.1 | ADAM10 confirm inactive | ADAM17 ctr inactive | ADAM10 counter 52.2 | ADAM17 confirm 23.4
COC(=O)c1ccc(N2CCN(C(=O)C3CC3)CC2)c([N+](=O)[O-])c1	none
NC(=O)[C@@H]1CC2(CC(c3cccc(NC(=O)CC(c4ccccc4)c4ccccc4)c3)=NO2)CN1C(=O)c1ccc(Cl)cc1 (some centres undefined)	ADAM10 inh 23.4, ADAM17 inh 10.8 | ADAM10 confirm inactive | ADAM17 ctr inactive | ADAM10 counter 44.5 | ADAM17 confirm 20.9
Cc1nn(CC(=O)OCC(=O)c2ccc(OC(F)F)cc2)c(C)c1[N+](=O)[O-]	none
CC(C)(O)C(=O)NNC(=S)Nc1cccc(C(F)(F)F)c1	none
Cc1ccc2nc(-c3ccc(NC(=O)CSc4nnc(-c5cc(-c6ccc(F)cc6)n[nH]5)n4N)cc3)sc2c1	none
CCC(=O)N1CCc2cc(S(=O)(=O)Nc3ccccc3C)ccc21	none
Cc1cccc(C(=O)OCC(=O)c2c(C)[nH]c3ccccc23)c1O	none
O=C(Cn1nc(-c2ccccc2)c2ccccc2c1=O)Nc1ccc(F)cc1	none
CN(C(=O)Nc1ccc(Cl)cc1Cl)[C@H]1c2cc(Br)ccc2OC[C@H]1CO	ADAM10 inh 27, ADAM17 inh 15 | ADAM10 confirm inactive | ADAM17 ctr inactive | ADAM10 counter 28 | ADAM17 confirm 12
O=C(NC(c1ccccc1)c1c(O)ccc2ccccc12)c1ccccc1Cl (centres undefined)	ADAM10 inh 21, ADAM17 inh 10 | ADAM10 confirm inactive | ADAM17 ctr inactive | ADAM10 counter inactive | ADAM17 confirm 8.7
NS(=O)(=O)c1ccc(-c2ccc(/C=C3\C(=O)Nc4cc(Cl)ccc43)o2)cc1	none
COc1ccc2[nH]c3c(c2c1)CCN1C(=O)C(CC(=O)NCC24CC5CC(CC(C5)C2)C4)C[C@H](C(=O)N2CCOCC2)[C@@]31CCC1CCCC1 (some centres undefined)	none
CSc1nc2c(=O)[nH]cnc2s1	none
CC(C)CC(C(=O)OCC(=O)Nc1cccc(Cl)c1)N1C(=O)C2CC=CCC2C1=O (centres undefined)	ADAM10 inh 34.6, ADAM17 inh 17.0 | ADAM10 confirm inactive | ADAM17 ctr inactive | ADAM10 counter 26.5 | ADAM17 confirm 10.9
Nc1[nH]c(C(=O)c2ccccc2)c(-c2cccc3ccccc23)c1C(=O)c1c(-c2ccccc2)[nH]c2ccccc12	none
